High-throughput results: PubChem, several laboratories
Rce1 inhib = yeast Ras-converting enzyme inhibition | Q03530 | yeast membranes, quenched prenylated peptide cleavage fluorescence | calls only | 0.27% of 290,000 active;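 active = fall in fluorescence gain of 50% or more versus controls, with final raw signal at or below 3038400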;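 also: plate controls were neutral control wells for no effect and wells lacking membranes for full effect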
TMEM16A act = mouse TMEM16A channel activation, primary screen; AID 623877; 0.3% of 340,000 active; HEK293 TMEM16A/YFP-H148Q/I152L, iodide quench fluorescence; active compounds read low; B-score at 10 µM; Q8BHY3;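 active = fluorescence-ratio B-score plate-corrected deviation score at least 3 library SD below zero, with starting fluorescence score within 5 deviations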;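 also: channel opened by trigger with iodide after compound preincubation; score built on the fluorescence ratio of max minus min over baseline; more negative score means more quench and so TMEM16A activation or potentiation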
ANO1 block = inhibitors of mouse TMEM16A calcium-activated chloride channel | 1.2% of 310,000 active | Q8BHY3 | normalized B-score (activity score, 25-100; higher = stronger inhibition) at 10 µM | AID 588511 | HEK293 TMEM16A/YFP iodide influx fluorescence, ionomycin;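 active = ratio plate-corrected score three or more library SD toward inhibition, starting fluorescence score within five deviations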;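 also: score derived from kinetic fluorescence span divided by baseline fluorescence per well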
CHT block = inhibits the human high affinity choline transporter | Q9GZV3 | CHT-expressing cells, membrane potential dye, choline response; active compounds read low | B-score at 10 µM | 0.86% of 310,000 active;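 active = B-score over 3 SD under the library average, and starting fluorescence ratio not unusually high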;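 also: choline stimulus applied at its EC90 after an EC20 pre-addition; B-score computed on integrated fluorescence ratio after choline addition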
Target sequence (Q9GZV3 whole entry, looked up): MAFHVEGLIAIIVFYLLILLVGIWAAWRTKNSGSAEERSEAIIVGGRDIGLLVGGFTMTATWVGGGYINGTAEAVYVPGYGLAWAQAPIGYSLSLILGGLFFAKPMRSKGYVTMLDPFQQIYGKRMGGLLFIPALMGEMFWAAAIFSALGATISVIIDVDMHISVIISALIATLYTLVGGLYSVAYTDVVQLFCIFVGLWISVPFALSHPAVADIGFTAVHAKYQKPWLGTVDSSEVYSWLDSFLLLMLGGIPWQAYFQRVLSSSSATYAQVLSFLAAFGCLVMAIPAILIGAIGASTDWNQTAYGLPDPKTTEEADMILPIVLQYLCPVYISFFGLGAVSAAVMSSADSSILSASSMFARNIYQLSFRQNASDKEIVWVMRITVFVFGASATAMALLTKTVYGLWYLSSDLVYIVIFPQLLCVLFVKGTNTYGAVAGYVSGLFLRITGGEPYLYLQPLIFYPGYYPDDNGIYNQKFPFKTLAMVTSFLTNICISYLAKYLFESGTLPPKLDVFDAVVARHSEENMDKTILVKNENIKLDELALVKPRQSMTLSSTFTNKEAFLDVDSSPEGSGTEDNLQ
Kir21 inh = Kir2.1 (mouse) channel inhibition; 0.85% of 310,000 active; HEK293-Kir2.1, FluxOR thallium flux fluorescence; active compounds read low; B-score at 10 µM;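 active = fluorescence ratio B-score at or below minus 3 SD of library scores, with starting-brightness B-score within 2 SD, cut at about -4.2 in these data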;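 also: channel flux triggered by added potassium and thallium sulfate stimulus; B-score of peak minus minimum fluorescence over baseline after thallium stimulus; more negative B-score means stronger Kir2.1 block with less thallium influx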
CHT allo act = human CHT allosteric activation; CHT-expressing cells, membrane potential dye, choline EC20; active compounds read high; LV-AA mutant CHT in HEK293 cells; Q9GZV3; B-score at 10 µM; 0.49% of 310,000 active; AID 488977;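 active = initial fluorescence not abnormally high and integrated response B-score, plate-corrected, over 3 SD above library mean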
TMEM16A reconf = reconfirmed blocker of mouse TMEM16A calcium-activated chloride channel. shares compounds with ANO1 block. HEK293 TMEM16A/YFP-H148Q, iodide quench fluorescence; ionomycin added to raise cell calcium. inhibition, % at 10 µM. 39% of 2,300 active;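 active = mean duplicate percent inhibition, scaled so buffer wells are 0 and the reference blocker 100, over three buffer SD above buffer mean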
TMEM16A Ca cntr = calcium mobilization counter-screen hit for TMEM16A inhibitor series. shares compounds with ANO1 block. TMEM16A/YFP HEK293, Fluo4 calcium mobilization. calcium response (% of ionomycin), % at 10 µM. 2% of 2,300 active;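 active = duplicate-averaged calcium signal over 20% of the ionomycin maximum, relative to buffer baseline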;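 also: each well's signal is peak minus trough fluorescence divided by its pre-addition baseline; 0% = buffer wells and 100% = ionomycin wells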
YFP-HEK293 quench = counter-screen for TMEM16A inhibitors: effect in parental YFP-HEK293 cells | iodide YFP quench, ionomycin | AID 652233 | YFP ratio F(max-min)/F0 at 10 µM | shares compounds with ANO1 block | 2,300 tested, under 10 active;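 active = yellow fluorescent protein signal ratio exceeding the buffer control mean by over 5 SD of those controls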;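 also: ratio is mean of duplicate wells from kinetic YFP trace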
ClC-1 rat inh = blocks the rat ClC-1 voltage-dependent chloride channel | shares compounds with ANO1 block | AID 652236 | 2,300 tested, under 10 active | ratio percent, % at 10 µM | CHO ClC-1-YFP, iodide influx fluorescence quench; iodide control reads 0, buffer control 100;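 active = duplicate-mean ratio percent above the mean of iodide-only control wells, which defines zero, plus 5 of their SD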;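 also: higher percent means stronger block of ClC-1 iodide influx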
Active calls of the source: *. Only some compounds are listed: those with a hit (about 3.2% of all), similar ones and a draw of the others.

How did O=C(O)c1nn(Cc2csc(-c3ccccc3)n2)c(=O)c2ccccc12 do in these assays?
TMEM16A act: inactive; ANO1 block: inactive; CHT block: inactive; Kir21 inh: 1.52; CHT allo act: inactive

What do the screens show for `O=C(NCc1ccccc1)C1CCCN(c2ncnc3c2nc2n3CCCCC2)C1` (configuration not stated)?
Rce1 inhib: inactive; TMEM16A act: inactive; ANO1 block: inactive; CHT block: inactive; Kir21 inh: 1.05; CHT allo act: inactive

Results for COc1ccccc1Cn1c(=O)oc2ccc(C)cc21 ?
TMEM16A act: inactive; ANO1 block: inactive; CHT block: inactive; Kir21 inh: -1.89; CHT allo act: inactive

Results for COC(=O)c1c(NS(=O)(=O)c2ccc(C)cc2)sc2c1CCC(C)C2 (configuration not stated) ?
TMEM16A act: inactive; ANO1 block: 100*; CHT block: inactive; CHT allo act: inactive; TMEM16A reconf: 30.5%*; TMEM16A Ca cntr: inactive; YFP-HEK293 quench: -1.11; ClC-1 rat inh: -20.0

Results for C=CCNC(=O)C1CCC(=O)N1S(=O)(=O)c1ccc(C)cc1 (configuration not stated) ?
Rce1 inhib: inactive; TMEM16A act: inactive; ANO1 block: inactive; CHT block: inactive; Kir21 inh: -0.26; CHT allo act: inactive

How did CC(=O)N1CCSc2ccc(S(=O)(=O)NCCc3ccc(Cl)cc3)cc21 do in these assays?
Rce1 inhib: inactive; TMEM16A act: inactive; ANO1 block: 100*; CHT block: inactive; Kir21 inh: -3.25; CHT allo act: inactive; TMEM16A reconf: 34.0%*; TMEM16A Ca cntr: inactive; YFP-HEK293 quench: -0.86; ClC-1 rat inh: -11.0

Results for COc1ccc(N(C)C2=NS(=O)(=O)c3ccccc32)cc1 ?
Rce1 inhib: inactive; TMEM16A act: inactive; ANO1 block: 100*; CHT block: inactive; Kir21 inh: 0.07; CHT allo act: inactive; TMEM16A reconf: inactive; TMEM16A Ca cntr: inactive; YFP-HEK293 quench: -1.09; ClC-1 rat inh: -2.0

What do the screens show for `CN(C)C(=O)N1CCC(C(=O)NCc2ccc3c(c2)OCO3)CC1`?
Rce1 inhib: inactive; TMEM16A act: inactive; ANO1 block: inactive; CHT block: inactive; Kir21 inh: -0.48; CHT allo act: inactive

How did O=C(CSC1=NCCS1)Nc1ccnc2ccccc12 do in these assays?
Rce1 inhib: inactive; TMEM16A act: inactive; ANO1 block: 100*; CHT block: inactive; Kir21 inh: -0.35; CHT allo act: inactive; TMEM16A reconf: 18.5%*; TMEM16A Ca cntr: inactive; YFP-HEK293 quench: -1.15; ClC-1 rat inh: -21.5

What do the screens show for `CCOC(=O)N1CCC(Nc2nc3ccccc3nc2NS(=O)(=O)c2ccc(Cl)cc2)CC1`?
Rce1 inhib: inactive; TMEM16A act: inactive; ANO1 block: inactive; CHT block: inactive; Kir21 inh: 0.95; CHT allo act: inactive; TMEM16A reconf: 31.5%*; TMEM16A Ca cntr: inactive; YFP-HEK293 quench: -0.817; ClC-1 rat inh: -144.0

Results for Cn1c(-c2ccc(F)cc2)cnc1NCc1cccc(F)c1 ?
Rce1 inhib: inactive; TMEM16A act: inactive; ANO1 block: inactive; CHT block: inactive; Kir21 inh: 0.81; CHT allo act: inactive

Results for CCn1c(CSc2nc3ccccc3s2)nc2ccccc21 ?
Rce1 inhib: inactive; TMEM16A act: inactive; ANO1 block: 100*; CHT block: inactive; Kir21 inh: -0.04; CHT allo act: inactive; TMEM16A reconf: 43.0%*; TMEM16A Ca cntr: inactive; YFP-HEK293 quench: -0.857; ClC-1 rat inh: -8.5

How did CSCC[C@H](NC(=O)Nc1cccc(Br)c1)C(=O)O do in these assays?
Rce1 inhib: inactive; TMEM16A act: inactive; ANO1 block: inactive; CHT block: inactive; Kir21 inh: -0.06; CHT allo act: inactive

Results for O=C(Nn1nnnc1Nc1ccccc1)C12CC3CC(CC(C3)C1)C2 ?
Rce1 inhib: inactive; TMEM16A act: inactive; ANO1 block: 25*; CHT block: inactive; Kir21 inh: -0.18; CHT allo act: inactive; TMEM16A reconf: inactive; TMEM16A Ca cntr: inactive; YFP-HEK293 quench: -0.8; ClC-1 rat inh: -5.5

What do the screens show for `Cc1cccc(C(=O)NC2CCN(S(=O)(=O)c3ccc(F)cc3)CC2)c1`?
Rce1 inhib: inactive; TMEM16A act: inactive; ANO1 block: inactive; CHT block: inactive; Kir21 inh: -1.92; CHT allo act: inactive

Results for Cn1c(=O)n(C)c2cc(NC(=O)c3ccccc3[N+](=O)[O-])c(Br)cc21 ?
Rce1 inhib: inactive; TMEM16A act: inactive; ANO1 block: inactive; CHT block: inactive; Kir21 inh: 0.79; CHT allo act: inactive

How did O=C(Nc1ccc(N2CCN(c3ncccc3C(F)(F)F)CC2)nc1)c1cccs1 do in these assays?
Rce1 inhib: inactive; TMEM16A act: inactive; ANO1 block: 25*; CHT block: inactive; Kir21 inh: -0.84; CHT allo act: inactive; TMEM16A reconf: 31.0%*; TMEM16A Ca cntr: inactive; YFP-HEK293 quench: -1.2; ClC-1 rat inh: -3.5

Results for NS(=O)(=O)c1ccc(NCc2ccccc2OCc2ccc(F)cc2)cc1 ?
Rce1 inhib: inactive; TMEM16A act: inactive; ANO1 block: 100*; CHT block: inactive; Kir21 inh: -3.29; CHT allo act: inactive; TMEM16A reconf: inactive; TMEM16A Ca cntr: inactive; YFP-HEK293 quench: -0.928; ClC-1 rat inh: -2.5

What do the screens show for `O=C(Nc1cccc(Cl)c1)Nn1cnnc1`?
Rce1 inhib: inactive; TMEM16A act: inactive; ANO1 block: inactive; CHT block: inactive; Kir21 inh: 0.31; CHT allo act: inactive

What do the screens show for `Cc1cc(C)c(C)c(S(=O)(=O)NCc2ccncc2)c1C`?
Rce1 inhib: inactive; TMEM16A act: inactive; ANO1 block: 25*; CHT block: inactive; Kir21 inh: -0.58; CHT allo act: inactive; TMEM16A reconf: 26.0%*; TMEM16A Ca cntr: inactive; YFP-HEK293 quench: -1.03; ClC-1 rat inh: -14.0
